From PubChem BioAssay
Calls of active or inactive are those of the source.

Legend:
[1] = tested on: Plasmodium falciparum Sir2 (PF13_0152, Sir2A); assay: pfSir2 binders on small-molecule microarrays, primary screen, biochemical, small-molecule microarray, 635 nm fluorescence (AID 1098); conditions: small-molecule microarray binding, fluorescence 635 nm; higher = more signal;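 also: score merges spot fluorescence intensity with its signal-to-noise ratio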
[2] = small-molecule microarray binders of probe aDKK1, primary screen, biochemical, biotinylated probe, 635/667 nm fluorescence (AID 1099); conditions: higher = more signal;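 also: score merges 667nm spot fluorescence with signal to noise across triplicate slides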
[3] = small-molecule microarray binders of probe aCHRDL2, primary screen, biochemical, biotinylated probe, 635/667 nm fluorescence (AID 1100); conditions: higher = more signal
[4] = splicing luciferase reporter signal modulators, primary screen, spliceosome inhibition project, cell-based, HEK293, splice +/- reporter (AID 1101); conditions: luminescence, 24 h, higher = more signal, called active from +8 up or from −8 down;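 also: HEK293 cells carrying a splicing-competent luciferase reporter gene; test concentration not given here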
[5] = target: Fibroblast growth factor 10 (Homo sapiens) (UniProt O15520); assay: FGF10 binders on small-molecule microarrays, primary screen, biochemical, small-molecule microarray, 635 nm fluorescence (AID 1102); conditions: FGF10 binding, fluorescence 635 nm, higher = more signal
[6] = tested on: glycogen synthase kinase-3 (GSK3A per assay name; protocol says GSK3B); assay: GSK3 binders on small-molecule microarrays, primary screen, biochemical, small-molecule microarray, 635 nm fluorescence, GSK3A (AID 1103); conditions: small-molecule microarray binding, fluorescence 635 nm; higher = more signal; also: the record names both GSK3A and GSK3B
[7] = target: Epidermal growth factor receptor (Homo sapiens) (UniProt P00533); assay: EGFR binders on small-molecule microarrays, primary screen, biochemical, small-molecule microarray, 635 nm fluorescence (AID 1104); conditions: EGFR binding, higher = more signal;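 also: score merges 667 nm emission intensity with spot signal to noise over triplicate slides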
[8] = target: Follistatin-related protein 3 (Homo sapiens) (UniProt O95633); assay: FSTL3 binders on small-molecule microarrays, primary screen, biochemical, small-molecule microarray, 635 nm fluorescence (AID 1105); conditions: FSTL3 binding, higher = more signal;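 also: score merges emission near 667 nm and signal to noise per printed spot across three slides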
[9] = target: Dickkopf-related protein 1 (Homo sapiens) (UniProt O94907); assay: DKK1 binders on small-molecule microarrays, primary screen, biochemical, small-molecule microarray, 635 nm fluorescence scan (AID 1106); conditions: DKK1 binding, higher = more signal;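 also: score merges emission near 667 nm with signal to noise over three replicate slides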
[10] = tested on: Inhibin beta A chain (activin A); assay: INHBA (activin A) binders on microarrays, primary screen, biochemical, small-molecule microarray, 635 nm fluorescence scan (AID 1107); conditions: small-molecule microarray binding, higher = more signal;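 also: mouse activin A protein probed at 4.33 µg/mL on printed slides; score merges bound-protein fluorescence near 667 nm with spot signal-to-noise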
[11] = tested on: Human papillomavirus type 1a protein E7 (residues 44-93); assay: HPV1a E7 fragment binders on microarrays, primary screen, biochemical, small-molecule microarray, residues 44-93, 635 nm fluorescence (AID 1108); conditions: small-molecule microarray binding, fluorescence 635 nm; higher = more signal;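 also: E7 fragment applied at 1 µg/mL in TBST for 1 h at 4 C; score combines spot fluorescence with its signal to noise ratio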
[12] = modulators of HCV replicon luciferase signal, primary screen, HCV replication inhibitor project, Huh7 cells, luciferase reporter (AID 1109); conditions: 48 h, higher = more signal;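 also: huh7 hepatoma cells harbouring a luciferase neomycin HCV replicon reporter; luciferase luminescence as measure of HCV replicon replication; test concentration not given here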
[13] = target: Left-right determination factor 2 (Homo sapiens) (UniProt O00292); assay: LEFTY2 binders on small-molecule microarrays, primary screen, biochemical, small-molecule microarray, 635 nm fluorescence scan (AID 1110); conditions: LEFTY2 binding, higher = more signal
[14] = target: Calmodulin-1 (Homo sapiens) (UniProt P0DP23); assay: CALM1 binders on microarrays, EGTA buffer, profiling panel, biochemical, small-molecule microarray, Cy5-labelled CALM1 (AID 1111); conditions: Cy5-CALM1 binding fluorescence, higher = more signal;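 also: labelled calmodulin applied in Tris saline Tween buffer holding calcium plus EGTA and DTT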
[15] = target: Calmodulin-1 (Homo sapiens) (UniProt P0DP23); assay: calcium-bound CALM1 binders on microarrays, profiling panel, artefact control for SMM control-protein annotation, biochemical, small-molecule microarray, Cy5-labelled CALM1, plus calcium (AID 1112); conditions: Cy5-CALM1 binding fluorescence, higher = more signal;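 also: score merges spot fluorescence with signal to noise from triplicate slides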
[16] = small-molecule microarray binders of probe aWnt5a, primary screen, biochemical, biotinylated probe, 635/667 nm fluorescence (AID 1113); conditions: higher = more signal;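 also: score merges 667 nm fluorescence intensity with signal-to-noise per printed feature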
[17] = small-molecule microarray binders of probe aShh, primary screen, biochemical, biotinylated probe, 635/667 nm fluorescence (AID 1114); conditions: higher = more signal;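 also: probe is biotin-labelled aShh protein from a stem cell growth factor screen; measures binding of labelled protein to compounds printed on the slide; score merges feature fluorescence at 667 nm with signal-to-noise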
[18] = small-molecule microarray binders of probe aNog, primary screen, biochemical, biotinylated probe, 635/667 nm fluorescence (AID 1115); conditions: higher = more signal;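 also: probe is biotinylated aNog protein used at 0.15 µg/mL for 1 h at 4 C; z-score combines 667 nm fluorescence of each spot with its signal to noise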
[19] = target: Torsin-1A-interacting protein 1 (Homo sapiens) (UniProt Q5JTV8); assay: LAP1 binders from COS7 cell lysate, primary screen, small-molecule microarray, 635/667 nm fluorescence (AID 1116); conditions: COS7-hLAP1 lysate binding, 635 nm fluorescence, higher = more signal
[20] = target: Alpha-bungarotoxin (Bungarus multicinctus) (UniProt P60615); assay: alpha-bungarotoxin binders on microarray, profiling panel, artefact control for SMM control protein annotation, biochemical, small-molecule microarray, Alexa647 label, 635/667 nm fluorescence (AID 1117); conditions: alpha-BTX-A647 binding fluorescence, higher = more signal
Sequence of Alpha-bungarotoxin (Bungarus multicinctus) (P60615 whole entry, looked up): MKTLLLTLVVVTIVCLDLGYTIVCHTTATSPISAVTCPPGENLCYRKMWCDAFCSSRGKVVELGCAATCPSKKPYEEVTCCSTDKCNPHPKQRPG

Sequence of Fibroblast growth factor 10 (Homo sapiens) (O15520 whole entry, looked up): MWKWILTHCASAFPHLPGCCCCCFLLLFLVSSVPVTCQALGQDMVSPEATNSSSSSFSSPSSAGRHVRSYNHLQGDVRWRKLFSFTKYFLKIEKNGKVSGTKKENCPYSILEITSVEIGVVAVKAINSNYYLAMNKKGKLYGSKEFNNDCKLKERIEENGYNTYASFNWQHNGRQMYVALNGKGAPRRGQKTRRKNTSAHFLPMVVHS
Sequence of Left-right determination factor 2 (Homo sapiens) (O00292 whole entry, looked up): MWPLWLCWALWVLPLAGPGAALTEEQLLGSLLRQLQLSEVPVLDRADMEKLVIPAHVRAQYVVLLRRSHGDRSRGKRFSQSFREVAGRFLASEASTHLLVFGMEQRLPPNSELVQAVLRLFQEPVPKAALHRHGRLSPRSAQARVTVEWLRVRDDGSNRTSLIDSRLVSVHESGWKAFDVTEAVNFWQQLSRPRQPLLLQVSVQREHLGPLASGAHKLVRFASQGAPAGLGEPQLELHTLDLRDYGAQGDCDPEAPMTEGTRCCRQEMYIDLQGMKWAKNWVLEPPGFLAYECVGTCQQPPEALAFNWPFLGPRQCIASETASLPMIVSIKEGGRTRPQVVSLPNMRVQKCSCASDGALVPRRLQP
Sequence of Dickkopf-related protein 1 (Homo sapiens) (O94907 whole entry, looked up): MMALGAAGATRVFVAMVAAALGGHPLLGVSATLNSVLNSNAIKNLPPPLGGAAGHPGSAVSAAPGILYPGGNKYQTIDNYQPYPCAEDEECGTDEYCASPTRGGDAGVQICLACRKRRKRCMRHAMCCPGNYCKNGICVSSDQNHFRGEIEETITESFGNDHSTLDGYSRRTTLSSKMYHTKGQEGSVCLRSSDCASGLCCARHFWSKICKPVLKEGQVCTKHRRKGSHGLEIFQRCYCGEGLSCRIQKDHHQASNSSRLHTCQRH
Sequence of Follistatin-related protein 3 (Homo sapiens) (O95633 whole entry, looked up): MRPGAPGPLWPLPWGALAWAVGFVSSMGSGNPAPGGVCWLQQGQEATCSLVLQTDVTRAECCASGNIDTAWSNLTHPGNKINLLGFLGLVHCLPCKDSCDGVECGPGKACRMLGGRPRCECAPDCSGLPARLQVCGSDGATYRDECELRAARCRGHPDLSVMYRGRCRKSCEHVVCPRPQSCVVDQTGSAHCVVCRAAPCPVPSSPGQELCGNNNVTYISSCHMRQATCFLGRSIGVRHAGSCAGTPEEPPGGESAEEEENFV
Sequence of Epidermal growth factor receptor (Homo sapiens) (P00533 whole entry, looked up): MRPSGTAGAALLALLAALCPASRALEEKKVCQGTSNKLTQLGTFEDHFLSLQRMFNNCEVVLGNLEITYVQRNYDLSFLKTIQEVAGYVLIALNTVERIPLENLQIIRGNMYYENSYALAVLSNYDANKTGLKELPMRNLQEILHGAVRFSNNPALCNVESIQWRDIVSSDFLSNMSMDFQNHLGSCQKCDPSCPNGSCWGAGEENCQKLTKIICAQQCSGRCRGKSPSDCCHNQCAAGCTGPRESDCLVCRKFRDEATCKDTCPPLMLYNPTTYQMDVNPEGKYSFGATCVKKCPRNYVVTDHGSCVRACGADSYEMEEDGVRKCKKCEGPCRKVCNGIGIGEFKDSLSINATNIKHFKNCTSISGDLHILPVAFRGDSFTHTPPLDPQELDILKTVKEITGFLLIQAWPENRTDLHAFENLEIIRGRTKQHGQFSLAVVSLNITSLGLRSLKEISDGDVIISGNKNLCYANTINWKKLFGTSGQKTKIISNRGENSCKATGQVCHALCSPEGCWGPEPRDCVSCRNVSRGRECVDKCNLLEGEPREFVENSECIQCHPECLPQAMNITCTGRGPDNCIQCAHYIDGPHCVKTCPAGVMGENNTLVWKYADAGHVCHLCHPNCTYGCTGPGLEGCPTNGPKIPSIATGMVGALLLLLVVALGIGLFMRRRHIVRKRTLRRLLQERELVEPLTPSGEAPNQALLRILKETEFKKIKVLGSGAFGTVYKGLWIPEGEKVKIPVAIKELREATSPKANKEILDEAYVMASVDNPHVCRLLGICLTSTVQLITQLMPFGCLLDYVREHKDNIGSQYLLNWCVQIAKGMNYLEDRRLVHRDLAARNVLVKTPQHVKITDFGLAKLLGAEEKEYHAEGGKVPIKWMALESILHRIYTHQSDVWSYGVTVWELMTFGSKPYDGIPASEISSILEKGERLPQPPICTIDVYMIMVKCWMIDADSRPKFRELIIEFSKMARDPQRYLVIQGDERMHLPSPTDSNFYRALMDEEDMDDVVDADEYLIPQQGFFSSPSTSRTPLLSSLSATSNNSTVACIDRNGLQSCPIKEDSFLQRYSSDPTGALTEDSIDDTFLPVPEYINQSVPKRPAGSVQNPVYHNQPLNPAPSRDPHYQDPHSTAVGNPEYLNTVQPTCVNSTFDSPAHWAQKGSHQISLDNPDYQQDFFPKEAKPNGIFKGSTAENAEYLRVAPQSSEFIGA
Sequence of Torsin-1A-interacting protein 1 (Homo sapiens) (Q5JTV8 whole entry, looked up): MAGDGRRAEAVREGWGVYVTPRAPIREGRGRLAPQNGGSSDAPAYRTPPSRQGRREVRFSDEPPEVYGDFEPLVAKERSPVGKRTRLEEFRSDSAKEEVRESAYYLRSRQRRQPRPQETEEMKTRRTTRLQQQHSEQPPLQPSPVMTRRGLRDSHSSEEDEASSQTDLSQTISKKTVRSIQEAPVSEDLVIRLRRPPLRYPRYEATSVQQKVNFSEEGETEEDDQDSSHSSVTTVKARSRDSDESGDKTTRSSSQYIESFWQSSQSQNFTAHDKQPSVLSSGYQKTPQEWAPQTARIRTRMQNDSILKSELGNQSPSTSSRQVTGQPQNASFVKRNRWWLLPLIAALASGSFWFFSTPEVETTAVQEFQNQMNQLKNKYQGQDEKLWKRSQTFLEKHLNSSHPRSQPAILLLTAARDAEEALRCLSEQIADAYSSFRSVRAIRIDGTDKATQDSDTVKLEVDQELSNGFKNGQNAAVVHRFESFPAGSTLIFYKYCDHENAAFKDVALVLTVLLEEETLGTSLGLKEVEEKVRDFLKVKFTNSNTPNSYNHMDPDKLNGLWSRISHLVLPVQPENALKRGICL

Structure (SMILES) | composite z-score [1] | composite z-score [2] | composite z-score [3] | z-score [4] | composite z-score [5] | composite z-score [6] | composite z-score [7] | composite z-score [8] | composite z-score [9] | composite z-score [10] | composite z-score [11] | z-score [12] | composite z-score [13] | composite z-score [14] | composite z-score [15] | composite z-score [16] | composite z-score [17] | composite z-score [18] | composite z-score [19] | composite z-score [20]
CCCC[C@H]1OB(O)C[C@H]2C1=C(COc1ccccc1)C[C@H]1C(=O)N(C)C(=O)[C@H]12 | -0.328 | 0.0763 | -0.442 | 0.377 (inactive) | 0.429 | -0.0785 | 0.447 | 0.43 | 0.439 | 0.741 | -0.121 | -0.271 | 0.283 | -0.515 | -0.255 | 0.0438 | 0.0899 | -0.106 | 0.101 | 0.0648
CCc1oc(CC[C@@H](CO)NC(=O)NCCn2cc(C3(O)CCCCC3)nn2)c(C(=O)OC)c1C(=O)OC | 0.832 | -0.0378 | -0.402 | -0.0596 (inactive) | 1.13 | 0.972 | 0.717 | 1.33 | 0.887 | 0.289 | 0.814 | 0.524 | 0.905 | -0.22 | -0.657 | 0.048 | 0.381 | -0.0645 | 0.946 | 0.336
CCOC(=O)C[C@H]1[C@H](OC(=O)Cc2ccc3c(c2)OCO3)[C@@H](NC(=O)c2ccc(-c3ccccc3)cc2)c2cc(OCCCO)ccc2N1C(=O)Cc1ccc(OC)cc1 | 0.489 | 0.55 | 0.456 | -2.01 (inactive) | 0.463 | 0.116 | -0.0154 | 0.543 | -0.0143 | 0.0884 | 0.911 | -1.48 | 0.253 | 0.644 | 0.0039 | 0.0673 | 0.173 | 0.0804 | 0.521 | -0.256
O=C1OCCC=C[C@H]2OC34C=CCN(CCN5CCOCC5)C(=O)[C@H]3N(CCCCCCO)C(=O)[C@@H]4C12 (stereo not given in full) | 0.813 | -0.5 | -0.35 | 0.418 (inactive) | -0.306 | -0.225 | -0.71 | -0.351 | -0.292 | 0.191 | -0.149 | -0.135 | -0.0529 | -0.304 | -1.07 | -0.178 | -0.289 | -0.484 | 0.551 | -0.288
CC(C)(C)OC(=O)CC[C@@]1(C(=O)NCC(O)CO)N=C(c2ccc(OCCCO)cc2)O[C@@H]1c1ccccc1N=[N+]=[N-] (stereo not given in full) | 1.72 | 0.836 | 1.15 | -0.764 (inactive) | 1.36 | -0.454 | -0.468 | 0.114 | 0.311 | 0.906 | 1.47 | 0.0173 | -0.586 | 1.67 | 0.414 | 0.0279 | 0.13 | 1.71 | 2.29 | 1.6
C=CC[C@@]1(C(N)=O)N=C(c2ccc(OCCCO)cc2)O[C@@H]1c1ccccc1CN=[N+]=[N-] | 1.02 | 0.917 | 1.19 | -1.63 (inactive) | 0.903 | 0.336 | -0.44 | 0.267 | -0.196 | 1.14 | 1.39 | -1.56 | -0.294 | 1.64 | 0.767 | 0.0597 | 0.166 | 0.661 | 1.91 | 0.834
C=CCOC(=O)[C@H]1[C@@H]2C(=O)O[C@@H](c3ccccc3)[C@@H](c3ccccc3)N2[C@@H](c2ccc(OCCOC(=O)[C@H]3C[C@H]4C(=O)N5CCC[C@H]5C(=O)N4[C@H]3c3ccc(O)cc3)cc2)[C@]12C(=O)Nc1ccccc12 | 1.54 | -0.202 | 0.106 | 0.994 (inactive) | 1.47 | 1.36 | 0.999 | 1.39 | 1.81 | 0.39 | 1.45 | -1.93 | 1.42 | 0.959 | -0.0987 | 0.0354 | 0.147 | -0.21 | 1.5 | 0.588
CC(C)C(CO)N1C(=O)[C@@H]2[C@H]3C(=O)OCC=C[C@H]3OC23C=CCN(C(C)C)C(=O)[C@@H]13 (stereo not given in full) | -0.542 | -0.202 | -0.25 | 0.181 (inactive) | -0.321 | 0.269 | 0.0755 | 0.354 | 0.254 | 0.756 | -0.432 | 1.07 | -0.0108 | -0.531 | -1.11 | -0.2 | -0.223 | -0.0926 | -0.262 | -0.557
COCCOC(=O)N1C(=O)[C@@]2(c3cc(C#CC4=CCCCC4)ccc31)[C@H](c1ccc(O)cc1)N1[C@H](c3ccccc3)[C@H](c3ccccc3)OC(=O)[C@H]1[C@@H]2C(N)=O | 1.03 | -0.327 | -0.624 | -1.03 (inactive) | 1.17 | 1.12 | 0.584 | 1.16 | 0.639 | 0.155 | 1.19 | -0.696 | 0.63 | 0.624 | 0.0442 | -0.0165 | 0.157 | -0.564 | 0.745 | 1.04
CO[C@H]1O[C@H](CO)[C@@H](OC(=O)Nc2ccc(Br)cc2)[C@H](OC(=O)c2cc3ccccc3[nH]2)[C@H]1OC(=O)c1cc2ccccc2[nH]1 | 1.23 | 0.165 | 0.24 | -4.44 (inactive) | 1.19 | 1.28 | 0.408 | 0.579 | 0.0104 | 0.227 | 0.823 | -3.51 | -0.132 | 1.87 | 0.14 | 0.0775 | -0.262 | 0.121 | 0.926 | 0.353
